Measurements from the supplement of paper PMC4466140.

What was measured:
Experiment in all cases: SPOT peptide array binding signal intensity (averaged, normalized) (arbitrary units (background-subtracted, floor 0; scale differs between SH3 domains)); higher = stronger binding of the SH3 domain to the peptide
[1] = target: CaNbp2
Method in brief: (§1)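 Peptides were synthetic 15-mers on cellulose membranes, with every cysteine replaced by serine. They were incubated overnight at 4°C with GST-SH3 domains from four yeast species at 10 μg/ml in TBS-based blocking buffer. Binding signal, the replicate-averaged normalized and background-subtracted spot intensity, is in arbitrary units that differ between domains.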

[2] = target: CaRvs167
Method in brief: as §1

[3] = target: CaRvs167-3
Method in brief: as §1

[4] = target: CaSho1
Method in brief: as §1

[5] = target: CaSla1-D1-D2
Method in brief: as §1

[6] = target: CaSla1-D3
Method in brief: as §1

[7] = target: ScAbp1
Method in brief: as §1

[8] = target: ScBbc1
Method in brief: as §1

[9] = target: ScBem1-D1
Method in brief: as §1

[10] = target: ScBzz1-D1
Method in brief: as §1

[11] = target: ScBzz1-D2
Method in brief: as §1

[12] = target: ScCyk3
Method in brief: as §1

[13] = target: ScFus1
Method in brief: as §1

[14] = target: ScHof1
Method in brief: as §1

[15] = target: ScHse1
Method in brief: as §1

[16] = target: ScLsb1
Method in brief: as §1

[17] = target: ScLsb2
Method in brief: as §1

[18] = target: ScLsb3
Method in brief: as §1

[19] = target: ScLsb4
Method in brief: as §1

[20] = target: ScMyo3
Method in brief: as §1

[21] = target: ScMyo5
Method in brief: as §1

[22] = target: ScNbp2
Method in brief: as §1

[23] = target: ScPex13
Method in brief: as §1

[24] = target: ScRvs167
Method in brief: as §1

[25] = target: ScSho1
Method in brief: as §1

[26] = target: ScSla1-D1-D2
Method in brief: as §1

[27] = target: ScSla1-D3
Method in brief: as §1

[28] = target: SpAbp1-D1
Method in brief: as §1

[29] = target: SpBbc1
Method in brief: as §1

[30] = target: SpBzz1-D1
Method in brief: as §1

[31] = target: SpBzz1-D2
Method in brief: as §1

[32] = target: SpCyk3
Method in brief: as §1

[33] = target: SpHof1
Method in brief: as §1

[34] = target: SpHof1-2
Method in brief: as §1

[35] = target: SpHof1-3
Method in brief: as §1

[36] = target: SpHse1
Method in brief: as §1

[37] = target: SpLsb1
Method in brief: as §1

[38] = target: SpLsb4
Method in brief: as §1

[39] = target: SpMyo1
Method in brief: as §1

[40] = target: SpNbp2
Method in brief: as §1

[41] = target: SpPex13
Method in brief: as §1

[42] = target: SpRvs167
Method in brief: as §1

[43] = target: SpSla1-D1-D2
Method in brief: as §1

[44] = target: SpSla1-D3
Method in brief: as §1

[45] = target: AgAbp1
Method in brief: as §1

[46] = target: AgBbc1
Method in brief: as §1

[47] = target: AgBem1-D1
Method in brief: as §1

[48] = target: AgBzz1-D1
Method in brief: as §1

[49] = target: AgBzz1-D2
Method in brief: as §1

[50] = target: AgCyk3
Method in brief: as §1

[51] = target: AgFus1
Method in brief: as §1

[52] = target: AgHof1
Method in brief: as §1

[53] = target: AgHse1
Method in brief: as §1

[54] = target: AgLsb1
Method in brief: as §1

[55] = target: AgLsb4
Method in brief: as §1

[56] = target: AgMyo5
Method in brief: as §1

[57] = target: AgNbp2
Method in brief: as §1

[58] = target: AgRvs167
Method in brief: as §1

[59] = target: AgSho1
Method in brief: as §1

[60] = target: AgSla1-D1-D2
Method in brief: as §1

[61] = target: AgSla1-D3
Method in brief: as §1

[62] = target: CaAbp1-D1
Method in brief: as §1

[63] = target: CaAbp1-D2
Method in brief: as §1

[64] = target: CaBbc1
Method in brief: as §1

[65] = target: CaBem1-D1
Method in brief: as §1

[66] = target: CaBzz1-D1
Method in brief: as §1

[67] = target: CaBzz1-D2
Method in brief: as §1

[68] = target: CaCyk3
Method in brief: as §1

[69] = target: CaFus1
Method in brief: as §1

[70] = target: CaHof1
Method in brief: as §1

[71] = target: CaHse1
Method in brief: as §1

[72] = target: CaLsb1
Method in brief: as §1

[73] = target: CaLsb4
Method in brief: as §1

[74] = target: CaMyo5
Method in brief: as §1

B1: unnamed (peptide)
chain: LFMKGTPEFPKSGFS
SPOT peptide array binding signal intensity [1]: 611 | SPOT peptide array binding signal intensity [2]: 75 | SPOT peptide array binding signal intensity [3]: 1.5 | SPOT peptide array binding signal intensity [4]: 1200 | SPOT peptide array binding signal intensity [5]: 90 | SPOT peptide array binding signal intensity [6]: 289 | SPOT peptide array binding signal intensity [7]: 6.5 | SPOT peptide array binding signal intensity [8]: ≤ 0 | SPOT peptide array binding signal intensity [9]: 16 | SPOT peptide array binding signal intensity [10]: 20.5 | SPOT peptide array binding signal intensity [11]: 11.5 | SPOT peptide array binding signal intensity [12]: 1 | SPOT peptide array binding signal intensity [13]: 738 | SPOT peptide array binding signal intensity [14]: ≤ 0 | SPOT peptide array binding signal intensity [15]: 17.5 | SPOT peptide array binding signal intensity [16]: 19 | SPOT peptide array binding signal intensity [17]: ≤ 0 | SPOT peptide array binding signal intensity [18]: 197 | SPOT peptide array binding signal intensity [19]: 92.5 | SPOT peptide array binding signal intensity [20]: 21 | SPOT peptide array binding signal intensity [21]: 2 | SPOT peptide array binding signal intensity [22]: 212 | SPOT peptide array binding signal intensity [23]: 394 | SPOT peptide array binding signal intensity [24]: 32 | SPOT peptide array binding signal intensity [25]: 658 | SPOT peptide array binding signal intensity [26]: 176 | SPOT peptide array binding signal intensity [27]: 490 | SPOT peptide array binding signal intensity [28]: 52.5 | SPOT peptide array binding signal intensity [29]: ≤ 0 | SPOT peptide array binding signal intensity [30]: 140 | SPOT peptide array binding signal intensity [31]: 16.5 | SPOT peptide array binding signal intensity [32]: ≤ 0 | SPOT peptide array binding signal intensity [33]: 19 | SPOT peptide array binding signal intensity [34]: 18.8 | SPOT peptide array binding signal intensity [35]: 78 | SPOT peptide array binding signal intensity [36]: 335 | SPOT peptide array binding signal intensity [37]: ≤ 0 | SPOT peptide array binding signal intensity [38]: 629 | SPOT peptide array binding signal intensity [39]: 22.8 | SPOT peptide array binding signal intensity [40]: 100 | SPOT peptide array binding signal intensity [41]: 28 | SPOT peptide array binding signal intensity [42]: 30.8 | SPOT peptide array binding signal intensity [43]: 8 | SPOT peptide array binding signal intensity [44]: 253

B2: unnamed (peptide)
chain: NSVPIMPTLPPRPYI
SPOT peptide array binding signal intensity [45]: ≤ 0 | SPOT peptide array binding signal intensity [46]: 394 | SPOT peptide array binding signal intensity [47]: 102 | SPOT peptide array binding signal intensity [48]: 21 | SPOT peptide array binding signal intensity [49]: ≤ 0 | SPOT peptide array binding signal intensity [50]: 9.5 | SPOT peptide array binding signal intensity [51]: 20.5 | SPOT peptide array binding signal intensity [52]: 118 | SPOT peptide array binding signal intensity [53]: 320 | SPOT peptide array binding signal intensity [54]: 26 | SPOT peptide array binding signal intensity [55]: 2370 | SPOT peptide array binding signal intensity [56]: 71.5 | SPOT peptide array binding signal intensity [57]: 192 | SPOT peptide array binding signal intensity [58]: 50.2 | SPOT peptide array binding signal intensity [59]: 21 | SPOT peptide array binding signal intensity [60]: ≤ 0 | SPOT peptide array binding signal intensity [61]: ≤ 0 | SPOT peptide array binding signal intensity [62]: ≤ 0 | SPOT peptide array binding signal intensity [63]: 5 | SPOT peptide array binding signal intensity [64]: 1090 | SPOT peptide array binding signal intensity [65]: 162 | SPOT peptide array binding signal intensity [66]: 103 | SPOT peptide array binding signal intensity [67]: 3 | SPOT peptide array binding signal intensity [68]: 120 | SPOT peptide array binding signal intensity [69]: 293 | SPOT peptide array binding signal intensity [70]: 15 | SPOT peptide array binding signal intensity [71]: 310 | SPOT peptide array binding signal intensity [72]: 3.25 | SPOT peptide array binding signal intensity [73]: 2280 | SPOT peptide array binding signal intensity [74]: 27.5 | SPOT peptide array binding signal intensity [1]: 400 | SPOT peptide array binding signal intensity [2]: 423 | SPOT peptide array binding signal intensity [3]: ≤ 0 | SPOT peptide array binding signal intensity [4]: 260 | SPOT peptide array binding signal intensity [5]: 52 | SPOT peptide array binding signal intensity [6]: 46 | SPOT peptide array binding signal intensity [7]: ≤ 0 | SPOT peptide array binding signal intensity [8]: 128 | SPOT peptide array binding signal intensity [9]: ≤ 0 | SPOT peptide array binding signal intensity [10]: 3 | SPOT peptide array binding signal intensity [11]: 1 | SPOT peptide array binding signal intensity [12]: ≤ 0 | SPOT peptide array binding signal intensity [13]: 40.5 | SPOT peptide array binding signal intensity [14]: 252 | SPOT peptide array binding signal intensity [15]: 26.5 | SPOT peptide array binding signal intensity [16]: 380 | SPOT peptide array binding signal intensity [17]: 128 | SPOT peptide array binding signal intensity [18]: 3460 | SPOT peptide array binding signal intensity [19]: 2610 | SPOT peptide array binding signal intensity [20]: 668 | SPOT peptide array binding signal intensity [21]: 107 | SPOT peptide array binding signal intensity [22]: 210 | SPOT peptide array binding signal intensity [23]: 1530 | SPOT peptide array binding signal intensity [24]: 834 | SPOT peptide array binding signal intensity [25]: 154 | SPOT peptide array binding signal intensity [26]: 2 | SPOT peptide array binding signal intensity [27]: 72 | SPOT peptide array binding signal intensity [28]: ≤ 0 | SPOT peptide array binding signal intensity [29]: 50 | SPOT peptide array binding signal intensity [30]: 78
